From PubChem BioAssay
An excerpt weighted towards active compounds, which were near 5.8% of everything screened.
PK Bst: alters activity of Bacillus stearothermophilus pyruvate kinase; 51,000 compounds, 1.2% hits; Potency, µM; AID 361; purified pyruvate kinase, luminescence ATP production; ribose 5-phosphate activator present at AC10; in the data active = potency below about 11 µM; inconclusive = mostly about 12 µM to 25 µM;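 the screen sought inhibitors and activators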
Luciferase inh: inhibitors of firefly luciferase | P08659 | AID 411 | 72,000 compounds, 2.2% hits | Potency, µM (series often up to 57.1 µM), most hits filed as inhibitors | purified firefly luciferase, luminescence, 8 min; also: nearly all actives have a fitted effect of over 40% in size
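Substrate buffer containing 10 uM ATP (pH 7.2 imidazole, Mg2+, KCl, detergent, BSA) is dispensed, compound pinned in, then luciferase/luciferin detector mix added. After 8 min at ambient temperature, light output is measured.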
HEK293 cAMP cs: raises cAMP in parental HEK293 cells, TSHR agonist counter-screen. Potency, µM (highest dose often 57.1 µM), actives largely listed as activators. parental HEK293 CNG cAMP sensor, membrane potential fluorescence. 73,000 compounds, 2.5% hits. AID 938; also: nearly all actives have a fitted effect of over 55% in size
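Parental HEK 293 cells stably expressing a cAMP-gated CNG channel were loaded with membrane potential dye containing 100 uM RO 20-1724 for 60 min. Compound added for 30 min; depolarization read as fluorescence intensity at 590 nm.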
GBA mod: human lysosomal glucosylceramidase modulation. P04062. purified enzyme, resorufin glucoside fluorescence (screen aimed at inhibitors), 20 min. Potency, µM. 48,000 compounds, 1.1% hits; in the data active = potency below about 15 µM; inconclusive = mostly about 16 µM to 33 µM;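 also: the screen sought inhibitors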
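Compounds titrated against 0.2 nM normal enzyme, 30 uM resorufin beta-D-glucopyranoside substrate, citrate/phosphate buffer with taurocholate and tween-20, pH 5.9. Reaction ran 20 min at room temperature; fluorescence (Ex 548/Em 600) gave AC50.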
TSHR ag: TSH receptor (human) agonism. 73,000 compounds, 0.48% hits. Potency, µM (series often up to 57.1 µM), usual class: activators. AID 926. P16473. HEK293-CNG-TSHR cells (CNG channel as cAMP sensor), membrane potential dye, cAMP; active = well fitted activation curve with a large enough effect in the main read-out, with a control signal flat, not every such curve was filed as active; inconclusive = small, poorly fitted or top-dose-only effect, or a change in a side signal; inactive = no such curve, though single readings can be large or run the other way; reference of the percent scale not stated here;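 also: the control signal comes from parental cells without the receptor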
Target sequence (P16473 whole entry, looked up): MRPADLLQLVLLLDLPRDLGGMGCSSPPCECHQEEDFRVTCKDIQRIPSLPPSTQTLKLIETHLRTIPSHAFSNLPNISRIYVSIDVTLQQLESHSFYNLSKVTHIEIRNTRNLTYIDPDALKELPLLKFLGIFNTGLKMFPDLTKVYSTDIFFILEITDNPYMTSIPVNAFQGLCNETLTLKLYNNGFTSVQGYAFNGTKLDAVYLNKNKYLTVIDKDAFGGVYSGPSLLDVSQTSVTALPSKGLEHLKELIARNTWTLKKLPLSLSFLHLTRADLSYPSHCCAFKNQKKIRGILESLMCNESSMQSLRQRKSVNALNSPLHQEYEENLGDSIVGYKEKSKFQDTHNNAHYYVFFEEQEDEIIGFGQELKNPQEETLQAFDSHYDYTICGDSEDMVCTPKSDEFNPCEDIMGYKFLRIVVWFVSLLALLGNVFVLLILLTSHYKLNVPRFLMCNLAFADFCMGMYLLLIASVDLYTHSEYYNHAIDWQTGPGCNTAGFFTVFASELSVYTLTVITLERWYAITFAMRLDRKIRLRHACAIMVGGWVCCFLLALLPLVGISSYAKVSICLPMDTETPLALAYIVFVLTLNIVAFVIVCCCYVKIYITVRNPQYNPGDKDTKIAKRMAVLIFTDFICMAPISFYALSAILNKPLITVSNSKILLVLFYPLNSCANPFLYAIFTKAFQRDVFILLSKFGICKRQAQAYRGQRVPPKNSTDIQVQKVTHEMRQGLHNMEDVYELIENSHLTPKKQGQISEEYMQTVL
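HEK 293 cells stably expressing TSHR and a cAMP-gated CNG channel; parental CNG-only cells as counterscreen. Cells preloaded 60 min with membrane potential dye plus 100 uM RO 20-1724, then compound 30 min; fluorescence read at 590 nm.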
A number is an active result; – = inactive; ? = inconclusive; · = not tested or not shown; [ ] = another dose, or the depositor's remark. Unless noted, calls follow the shape of the dose curve; as a rule, active = well fitted curve in the direction sought with a large enough effect; inconclusive = small, poorly fitted or top-dose-only effect, or another doubt; inactive = no such curve, though single readings can be large; an effect the other way counts as inactive or inconclusive.

SMILES	PK Bst	Luciferase inh	HEK293 cAMP cs	GBA mod	TSHR ag
CC(C)(C)n1nnnc1C(c1cccs1)N1CCCC2(CCCCC2)C1 (stereo not given)	–	–	?	–	?
CCOn1c(=O)c(=O)n(OCc2ccccc2)c2ccccc21	·	–	–[11.4 µM]	·	3.2µM
CCc1ccc2oc(-c3cc(N)cc(C)c3O)nc2c1	3.55	2.51µM	–	–	–
CC1CCN(C(=O)CSc2nnc(-c3cc4ccccc4cc3O)n2Cc2ccco2)CC1	·	–	–	?	25µM
CC(C)(C)n1ncc2c(=O)n(CC(=O)c3ccccc3)cnc21	–	–	–	–	–
O=C(Cc1ccccc1)Nc1ccc(NC(=O)c2ccco2)nc1	–	–	–	–	–
Nc1nc(CSc2ncn(-c3ccccc3)n2)cs1	·	25µM	–	–	·
O=C(NCc1cccnc1)[C@@H]1[C@@H](C(=O)O)[C@H]2CC[C@@H]1O2	·	–[11.4 µM]	?	·	?
CN1/C(=C\C(=O)c2ccco2)C(C)(C)c2ccccc21	–	–	20µM	–	?
CO[C@H]1COC(=O)C/C=C\[C@H](C)[C@@H](OC)COC(=O)[C@@H](C)COC(=O)C/C=C\[C@@H]1C	·	–[11.4 µM]	–[11.4 µM]	·	–[11.4 µM]
Cn1cccc1C(=O)N1CCC2(CC1)CCN(c1ccncc1)CC2	·	–[11.4 µM]	–	·	–
CCCCCCCCCCCCCCCCOC[C@@H](COCC(F)(F)F)OP(=O)(O)OCO	·	–	–	·	20µM
O=C(NCc1ccco1)N1c2ccccc2Sc2ccccc21	·	–	–	·	·
c1ccc2nc3c(nc2c1)c1ccccc1n3CCN1CCOCC1	–	–	–	·	16µM
c1nc(NC2CCNCC2)c2cc(-c3ccoc3)ccc2n1	·	–[2.29 µM]	?	·	?
CC(C)C(=O)Nc1ccc(NC(=O)c2ccccn2)cn1	–	12.6µM	–	–	–
Cc1cc(NC(=O)CS(=O)(=O)c2cn(Cc3ccccc3Cl)c3ccccc23)no1	–	–	25µM	·	?
CCc1ccc2oc(-c3cc(N)ccc3Cl)nc2c1	2.87	2.51µM	–	–	–
COc1nc(-c2ccc(Cl)cc2)ccc1-c1noc(-c2ccco2)n1	–	–	–	–	–
Nn1c(-c2cccs2)nc2sc3c(c2c1=O)CCCC3	?	16µM	?	–	?
CSc1nc(NCc2ccco2)c2c3c(sc2n1)CN(C)CC3	–	–	25µM	–	?
CC(C)(C)n1ncc2c(=O)n(CC(=O)NCc3ccc(F)cc3)cnc21	·	20µM	–	–	·
COc1ccc(NC(=O)N2CCC3(CC2)CCN(C(=O)c2ccncc2)CC3)cc1	·	–[11.4 µM]	–	·	–
Cc1ccc(CNc2ccc3c(c2)ncn3C)cc1	–	–	–	?	–
Cc1sc(NC(=O)CSc2nnc(COc3ccccc3)n2C)c(C#N)c1C	–	–	6.3µM	–	?
SMILES	PK Bst	Luciferase inh	HEK293 cAMP cs	GBA mod	TSHR ag
Cc1ccc2nc3c(cc2c1)c(NC(=O)c1cccnc1)nn3C	–	13µM	–	–	–
CC(=O)Nc1ccc(S(=O)(=O)Nc2ccc(NC(=O)c3ccco3)cc2)cc1	–	–	–	11	–
COC(=O)[C@@]1(Cc2ccc(F)cc2)[C@H]2c3cc(C(=O)N4CCCC4)n(CCO)c3C[C@H]2CN1C(=O)c1ccccc1	·	·	–	·	–
Cc1noc(C)c1-c1ccc2ncnc(N(C)C)c2c1	·	–[2.29 µM]	?	·	?
FC(F)(F)c1cc(CN2CCC3(CCNCC3)CC2)cc(C(F)(F)F)c1	·	–[11.4 µM]	–	·	–
O=C(c1oc2ccccc2c1CSCc1ccccc1)N1CCN(c2ncccn2)CC1	–	–	10µM	–	?
COc1cnn(-c2ccccc2)c(=O)c1N(C)C	–	–	–	–	–
Oc1cc2c(cc1O)[C@H](c1ccccc1)CNCC2	·	?	–	·	–
Cc1ccc(-n2c(SCC(=O)Nc3ccc4c(c3)OCO4)nnc2-c2cccs2)cc1	–	–	?	9.3	?
O=C(O)C/C(=C\c1ccccc1)C(=O)O	·	–[11.4 µM]	–[11.4 µM]	·	–[11.4 µM]
O=C(Nc1ccc2c(c1)OCCO2)c1ccc(CN2CCOCC2)cc1	·	16µM	–	?	–
CC(=O)N(C)c1ccc(NC(=O)c2ccco2)cc1	?	–	–	–	–
CCOC(=O)[C@]1(C(NC(=O)OC)c2cccc(F)c2)CCCC1=O (stereo not given in full)	·	·	–[11.4 µM]	·	–[11.4 µM]
CCSC1(SCC)N=C(N)C2(C#N)C(c3ccccc3)NC(C)=C(C)C12C#N (stereo not given)	–	–	–	–	25µM
